Results as given in PubChem BioAssay (NCATS).
Values joined by “and” are separate entries in the source; they are usually repeats but may differ in a detail not shown here. Equal entries are not always repeated. Records with an inconclusive call do not appear. The source holds several records for some structures; these can differ, active in one and inactive in another. Active and inactive are the calls of the source. The call rests on the fitted dose curve; in most records, active means well fitted inhibition curve with a large enough effect; inconclusive means small, poorly fitted or top-dose-only effect; inactive means no such curve, though single readings can be large or run the other way.

target: Cytochrome P450 2C19 (Homo sapiens) (UniProt P33261); test: qHTS Assay for Inhibitors and Substrates of Cytochrome P450 2C19 (AID 899); conditions: recombinant CYP2C19, luciferin-H EGE luminescence; series mostly up to 11.4 µM; activity, negative = inhibition: at the top concentration; further: nearly all actives have a fitted effect of over 60% in size
Sequence (P33261 whole entry, looked up): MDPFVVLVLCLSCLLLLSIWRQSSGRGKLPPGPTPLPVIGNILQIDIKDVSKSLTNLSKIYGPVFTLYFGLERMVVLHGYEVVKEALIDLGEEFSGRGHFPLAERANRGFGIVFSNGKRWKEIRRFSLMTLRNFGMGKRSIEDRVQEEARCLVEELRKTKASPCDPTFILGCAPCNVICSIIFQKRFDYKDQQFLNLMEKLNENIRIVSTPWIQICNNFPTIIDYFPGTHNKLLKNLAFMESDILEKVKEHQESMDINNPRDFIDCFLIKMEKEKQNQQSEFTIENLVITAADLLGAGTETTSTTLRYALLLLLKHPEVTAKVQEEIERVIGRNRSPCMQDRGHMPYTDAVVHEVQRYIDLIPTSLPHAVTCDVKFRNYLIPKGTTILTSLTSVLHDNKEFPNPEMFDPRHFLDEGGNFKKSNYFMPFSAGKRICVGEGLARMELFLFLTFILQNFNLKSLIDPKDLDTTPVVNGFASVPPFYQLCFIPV
Procedure, shortened: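 Reactions contain 5nM enzyme, 10uM Luciferin-H EGE (KM) and 50mM KPO4; compound preincubates 10 min at 37C, NADPH regeneration starts turnover for 60 min. Luminescence after detection reagent gives activity.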
On the % scale 0 is the no-effect control and ±100 the full control effect; potency means the concentration at half of the fitted maximal effect.

activity, negative = inhibition, inactive:
O=C(/C=N/O)NCCCCNC(=O)/C=N/O -7.12%
CCOC(=O)[C@]1(C(/C=C/c2ccco2)NC(=O)OC)CCCC1=O (some centres not stated) 40.7%
CCOC(=O)CCCCC1=CC2=CC(=O)C(C)(O)C(=O)C2=CO1 (configuration not stated) 4.86%
COc1cc(C2c3[nH]c4ccccc4c3CC3C(=O)N4C(Cc5c([nH]c6ccccc56)C4c4cc(OC)c(OC)c(OC)c4)C(=O)N32)cc(OC)c1OC (configuration not stated) -32.4%
COc1cccc(C2NC(C(=O)O)CCC2C)c1 (configuration not stated) 22.1%
C=CCc1cccc(C2NC(C(=O)O)CCC2C)c1 (configuration not stated) 60.1%
CC12C=C(/C=C/C=C/c3ccco3)C(C)(C1)C(/C=C/c1ccco1)CC2=O (configuration not stated) 85.6%
CCN1C(C)=C(C(=O)OC)C(c2ccccc2)N2C(=O)[C@@]3(C(=O)OC)O[C@@]12C1C(=O)N(C)C(=O)C13 (some centres not stated) 20.4%
COc1ccc(OCC2CC3C(CCC(C)C3c3ccc(Br)cc3)C(=O)O2)cc1 (configuration not stated) -2.87%
COC(=O)NC(CC(C)=O)c1ccc2c(c1)OCO2 (configuration not stated) -36.2%
COC(=O)CC1=COC2OCC3=CC[C@@H]1C32 (some centres not stated) 26.7%
CCOC(=O)OCC1OC(c2ccc(C(C)=O)cc2)C=CC1OC(=O)OCC (configuration not stated) -5.63%
Cc1c(OCc2ccccc2)cccc1OCc1ccccc1 -28%
CC1(C)OC(C(O)(c2cc(F)c(F)c(F)c2)c2cc(F)c(F)c(F)c2)C(C(O)(c2cc(F)c(F)c(F)c2)c2cc(F)c(F)c(F)c2)O1 (configuration not stated) -19.5%
COC(=O)NC(c1cccc(F)c1)[C@@]1(C(=O)OC)CCCC1=O (some centres not stated) -14%
CC(C)C(=O)NC(=O)C1CCCN1C(=O)/C=C/c1ccccc1 (configuration not stated) 66.6%
CC1(C)OC(C(O)(c2cccc3c2oc2ccccc23)c2cccc3c2oc2ccccc23)C(C(O)(c2cccc3c2oc2ccccc23)c2cccc3c2oc2ccccc23)O1 (configuration not stated) 103%
COc1cc(C2NC(C(=O)O)Cc3c2[nH]c2ccccc32)cc(OC)c1OC (configuration not stated) 87.4%

Potency, active:
COC(=O)NC(c1ccc2ccccc2c1)C(C(C)=O)C(=O)OC (configuration not stated) 1.26 µM
COc1cccc(/C=C/C2=CC3(C)CC2(C)C(c2cccc(OC)c2)CC3=O)c1 (configuration not stated) 2 µM

Potency, 251 nM (active) and inactive:
CC1CCC2C(=O)OC(COc3ccc(C(C)(C)C)cc3)CN2C1c1ccc(Br)cc1 (configuration not stated)

Potency, inactive and 3.16 µM (active):
CCCCCCC1Cc2cc(OC)c(OC)cc2C(C(C(=O)OCC)C(=O)OCC)O1 (configuration not stated)
